From PubChem BioAssay
Calls of active or inactive are those of the source.

Experiments:
[1] = tested on: Plasmodium falciparum Sir2 (PF13_0152, Sir2A); test: pfSir2 binders on small-molecule microarrays, primary screen, biochemical, small-molecule microarray, 635 nm fluorescence (AID 1098); settings: small-molecule microarray binding, fluorescence 635 nm; higher = more signal;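 also: score merges spot fluorescence intensity with its signal-to-noise ratio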
[2] = small-molecule microarray binders of probe aDKK1, primary screen, biochemical, biotinylated probe, 635/667 nm fluorescence (AID 1099); settings: higher = more signal;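 also: score merges 667nm spot fluorescence with signal to noise across triplicate slides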
[3] = small-molecule microarray binders of probe aCHRDL2, primary screen, biochemical, biotinylated probe, 635/667 nm fluorescence (AID 1100); settings: higher = more signal
[4] = splicing luciferase reporter signal modulators, primary screen, spliceosome inhibition project, cell-based, HEK293, splice +/- reporter (AID 1101); settings: luminescence, 24 h, higher = more signal, called active from +8 up or from −8 down;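 also: HEK293 cells carrying a splicing-competent luciferase reporter gene; test concentration not given here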
[5] = target: Fibroblast growth factor 10 (Homo sapiens) (UniProt O15520); test: FGF10 binders on small-molecule microarrays, primary screen, biochemical, small-molecule microarray, 635 nm fluorescence (AID 1102); settings: FGF10 binding, fluorescence 635 nm, higher = more signal
[6] = tested on: glycogen synthase kinase-3 (GSK3A per assay name; protocol says GSK3B); test: GSK3 binders on small-molecule microarrays, primary screen, biochemical, small-molecule microarray, 635 nm fluorescence, GSK3A (AID 1103); settings: small-molecule microarray binding, fluorescence 635 nm; higher = more signal; also: the record names both GSK3A and GSK3B
[7] = target: Epidermal growth factor receptor (Homo sapiens) (UniProt P00533); test: EGFR binders on small-molecule microarrays, primary screen, biochemical, small-molecule microarray, 635 nm fluorescence (AID 1104); settings: EGFR binding, higher = more signal;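 also: score merges 667 nm emission intensity with spot signal to noise over triplicate slides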
[8] = target: Follistatin-related protein 3 (Homo sapiens) (UniProt O95633); test: FSTL3 binders on small-molecule microarrays, primary screen, biochemical, small-molecule microarray, 635 nm fluorescence (AID 1105); settings: FSTL3 binding, higher = more signal;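 also: score merges emission near 667 nm and signal to noise per printed spot across three slides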
[9] = target: Dickkopf-related protein 1 (Homo sapiens) (UniProt O94907); test: DKK1 binders on small-molecule microarrays, primary screen, biochemical, small-molecule microarray, 635 nm fluorescence scan (AID 1106); settings: DKK1 binding, higher = more signal;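 also: score merges emission near 667 nm with signal to noise over three replicate slides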
[10] = tested on: Inhibin beta A chain (activin A); test: INHBA (activin A) binders on microarrays, primary screen, biochemical, small-molecule microarray, 635 nm fluorescence scan (AID 1107); settings: small-molecule microarray binding, higher = more signal;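 also: mouse activin A protein probed at 4.33 µg/mL on printed slides; score merges bound-protein fluorescence near 667 nm with spot signal-to-noise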
[11] = tested on: Human papillomavirus type 1a protein E7 (residues 44-93); test: HPV1a E7 fragment binders on microarrays, primary screen, biochemical, small-molecule microarray, residues 44-93, 635 nm fluorescence (AID 1108); settings: small-molecule microarray binding, fluorescence 635 nm; higher = more signal;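 also: E7 fragment applied at 1 µg/mL in TBST for 1 h at 4 C; score combines spot fluorescence with its signal to noise ratio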
[12] = modulators of HCV replicon luciferase signal, primary screen, HCV replication inhibitor project, Huh7 cells, luciferase reporter (AID 1109); settings: 48 h, higher = more signal;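 also: huh7 hepatoma cells harbouring a luciferase neomycin HCV replicon reporter; luciferase luminescence as measure of HCV replicon replication; test concentration not given here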
[13] = target: Left-right determination factor 2 (Homo sapiens) (UniProt O00292); test: LEFTY2 binders on small-molecule microarrays, primary screen, biochemical, small-molecule microarray, 635 nm fluorescence scan (AID 1110); settings: LEFTY2 binding, higher = more signal
[14] = target: Calmodulin-1 (Homo sapiens) (UniProt P0DP23); test: CALM1 binders on microarrays, EGTA buffer, profiling panel, biochemical, small-molecule microarray, Cy5-labelled CALM1 (AID 1111); settings: Cy5-CALM1 binding fluorescence, higher = more signal;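 also: labelled calmodulin applied in Tris saline Tween buffer holding calcium plus EGTA and DTT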
[15] = target: Calmodulin-1 (Homo sapiens) (UniProt P0DP23); test: calcium-bound CALM1 binders on microarrays, profiling panel, artefact control for SMM control-protein annotation, biochemical, small-molecule microarray, Cy5-labelled CALM1, plus calcium (AID 1112); settings: Cy5-CALM1 binding fluorescence, higher = more signal;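 also: score merges spot fluorescence with signal to noise from triplicate slides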
[16] = small-molecule microarray binders of probe aWnt5a, primary screen, biochemical, biotinylated probe, 635/667 nm fluorescence (AID 1113); settings: higher = more signal;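 also: score merges 667 nm fluorescence intensity with signal-to-noise per printed feature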
[17] = small-molecule microarray binders of probe aShh, primary screen, biochemical, biotinylated probe, 635/667 nm fluorescence (AID 1114); settings: higher = more signal;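 also: probe is biotin-labelled aShh protein from a stem cell growth factor screen; measures binding of labelled protein to compounds printed on the slide; score merges feature fluorescence at 667 nm with signal-to-noise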
[18] = small-molecule microarray binders of probe aNog, primary screen, biochemical, biotinylated probe, 635/667 nm fluorescence (AID 1115); settings: higher = more signal;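 also: probe is biotinylated aNog protein used at 0.15 µg/mL for 1 h at 4 C; z-score combines 667 nm fluorescence of each spot with its signal to noise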
[19] = target: Torsin-1A-interacting protein 1 (Homo sapiens) (UniProt Q5JTV8); test: LAP1 binders from COS7 cell lysate, primary screen, small-molecule microarray, 635/667 nm fluorescence (AID 1116); settings: COS7-hLAP1 lysate binding, 635 nm fluorescence, higher = more signal
[20] = target: Alpha-bungarotoxin (Bungarus multicinctus) (UniProt P60615); test: alpha-bungarotoxin binders on microarray, profiling panel, artefact control for SMM control protein annotation, biochemical, small-molecule microarray, Alexa647 label, 635/667 nm fluorescence (AID 1117); settings: alpha-BTX-A647 binding fluorescence, higher = more signal
Alpha-bungarotoxin (Bungarus multicinctus), sequence (P60615 whole entry, looked up): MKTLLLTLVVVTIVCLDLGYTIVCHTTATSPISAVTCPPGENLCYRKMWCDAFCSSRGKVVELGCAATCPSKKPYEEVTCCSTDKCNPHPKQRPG

Torsin-1A-interacting protein 1 (Homo sapiens), sequence (Q5JTV8 whole entry, looked up): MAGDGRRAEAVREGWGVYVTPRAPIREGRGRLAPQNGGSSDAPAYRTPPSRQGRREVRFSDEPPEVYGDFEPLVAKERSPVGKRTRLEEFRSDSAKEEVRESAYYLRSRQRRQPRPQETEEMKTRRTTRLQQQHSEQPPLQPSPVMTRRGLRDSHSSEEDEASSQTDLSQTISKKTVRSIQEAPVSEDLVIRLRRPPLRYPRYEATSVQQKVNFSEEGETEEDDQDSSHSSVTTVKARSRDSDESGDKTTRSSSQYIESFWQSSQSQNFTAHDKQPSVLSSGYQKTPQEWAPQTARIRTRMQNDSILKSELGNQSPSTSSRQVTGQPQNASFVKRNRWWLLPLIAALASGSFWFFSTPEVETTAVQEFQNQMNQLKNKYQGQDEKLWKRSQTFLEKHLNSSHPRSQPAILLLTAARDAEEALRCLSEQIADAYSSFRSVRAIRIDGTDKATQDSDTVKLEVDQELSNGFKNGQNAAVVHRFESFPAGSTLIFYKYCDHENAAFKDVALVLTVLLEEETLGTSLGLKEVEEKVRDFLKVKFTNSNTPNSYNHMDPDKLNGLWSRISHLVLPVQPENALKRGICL
Left-right determination factor 2 (Homo sapiens), sequence (O00292 whole entry, looked up): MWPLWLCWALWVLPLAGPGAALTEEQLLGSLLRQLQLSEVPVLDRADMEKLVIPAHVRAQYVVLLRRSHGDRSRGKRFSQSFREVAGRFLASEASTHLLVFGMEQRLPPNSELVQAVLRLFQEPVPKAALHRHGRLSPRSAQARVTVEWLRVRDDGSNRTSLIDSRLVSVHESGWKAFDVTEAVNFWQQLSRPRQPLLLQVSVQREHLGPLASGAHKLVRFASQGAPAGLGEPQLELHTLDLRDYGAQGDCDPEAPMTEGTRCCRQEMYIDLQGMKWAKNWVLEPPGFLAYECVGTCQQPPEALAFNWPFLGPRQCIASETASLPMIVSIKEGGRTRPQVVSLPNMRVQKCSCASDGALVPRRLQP
Follistatin-related protein 3 (Homo sapiens), sequence (O95633 whole entry, looked up): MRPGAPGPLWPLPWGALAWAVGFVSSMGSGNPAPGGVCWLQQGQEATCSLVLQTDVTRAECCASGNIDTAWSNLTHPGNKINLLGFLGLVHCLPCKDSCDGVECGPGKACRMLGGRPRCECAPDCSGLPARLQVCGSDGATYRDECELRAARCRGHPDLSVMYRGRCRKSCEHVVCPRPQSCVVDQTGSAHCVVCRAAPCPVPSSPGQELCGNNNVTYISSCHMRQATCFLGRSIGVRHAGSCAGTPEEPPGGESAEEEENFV
Epidermal growth factor receptor (Homo sapiens), sequence (P00533 whole entry, looked up): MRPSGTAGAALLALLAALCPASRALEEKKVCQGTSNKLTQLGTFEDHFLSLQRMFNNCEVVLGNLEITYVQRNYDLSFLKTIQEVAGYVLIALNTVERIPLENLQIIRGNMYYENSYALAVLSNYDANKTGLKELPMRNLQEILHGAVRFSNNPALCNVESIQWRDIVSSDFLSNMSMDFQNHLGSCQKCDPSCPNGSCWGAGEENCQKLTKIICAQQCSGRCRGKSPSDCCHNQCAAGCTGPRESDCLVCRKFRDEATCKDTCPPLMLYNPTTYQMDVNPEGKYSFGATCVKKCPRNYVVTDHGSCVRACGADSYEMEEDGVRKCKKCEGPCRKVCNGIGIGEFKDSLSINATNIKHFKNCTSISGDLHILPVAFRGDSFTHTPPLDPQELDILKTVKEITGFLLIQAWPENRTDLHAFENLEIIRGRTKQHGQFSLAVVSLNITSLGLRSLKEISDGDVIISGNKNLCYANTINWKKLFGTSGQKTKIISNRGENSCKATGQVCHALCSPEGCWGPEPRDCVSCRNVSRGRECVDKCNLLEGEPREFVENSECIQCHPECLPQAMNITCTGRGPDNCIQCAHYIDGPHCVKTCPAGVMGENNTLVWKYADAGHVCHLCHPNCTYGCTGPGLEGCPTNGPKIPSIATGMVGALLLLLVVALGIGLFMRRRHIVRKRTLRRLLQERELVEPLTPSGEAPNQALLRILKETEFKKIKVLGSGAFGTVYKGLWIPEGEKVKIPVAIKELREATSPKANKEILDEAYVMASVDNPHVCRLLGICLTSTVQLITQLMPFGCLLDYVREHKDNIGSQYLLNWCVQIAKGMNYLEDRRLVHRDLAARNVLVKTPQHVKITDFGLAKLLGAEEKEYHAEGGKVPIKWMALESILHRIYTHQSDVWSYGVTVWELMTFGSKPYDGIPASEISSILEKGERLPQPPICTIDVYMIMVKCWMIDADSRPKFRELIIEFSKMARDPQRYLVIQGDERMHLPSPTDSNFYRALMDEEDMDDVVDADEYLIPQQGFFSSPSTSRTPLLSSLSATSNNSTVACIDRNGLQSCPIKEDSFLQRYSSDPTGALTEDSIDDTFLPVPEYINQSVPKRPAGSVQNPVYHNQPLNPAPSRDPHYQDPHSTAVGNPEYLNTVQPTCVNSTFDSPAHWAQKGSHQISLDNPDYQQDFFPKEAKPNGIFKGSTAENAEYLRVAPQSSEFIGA
Fibroblast growth factor 10 (Homo sapiens), sequence (O15520 whole entry, looked up): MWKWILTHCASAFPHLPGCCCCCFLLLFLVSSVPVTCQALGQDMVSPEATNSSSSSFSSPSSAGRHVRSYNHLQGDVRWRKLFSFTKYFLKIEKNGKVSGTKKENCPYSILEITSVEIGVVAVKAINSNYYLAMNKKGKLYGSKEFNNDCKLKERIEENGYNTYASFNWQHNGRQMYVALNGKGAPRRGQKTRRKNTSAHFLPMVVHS
Dickkopf-related protein 1 (Homo sapiens), sequence (O94907 whole entry, looked up): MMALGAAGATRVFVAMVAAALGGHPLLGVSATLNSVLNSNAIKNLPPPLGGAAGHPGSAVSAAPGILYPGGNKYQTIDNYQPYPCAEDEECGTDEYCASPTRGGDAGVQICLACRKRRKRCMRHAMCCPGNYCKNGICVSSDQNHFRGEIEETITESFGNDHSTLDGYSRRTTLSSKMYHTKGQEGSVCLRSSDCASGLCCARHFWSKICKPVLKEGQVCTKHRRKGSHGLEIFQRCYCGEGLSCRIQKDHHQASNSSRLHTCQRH

Row | Structure (SMILES) | composite z-score [1] | composite z-score [2] | composite z-score [3] | z-score [4] | composite z-score [5] | composite z-score [6] | composite z-score [7] | composite z-score [8] | composite z-score [9] | composite z-score [10] | composite z-score [11] | z-score [12] | composite z-score [13] | composite z-score [14] | composite z-score [15] | composite z-score [16] | composite z-score [17] | composite z-score [18] | composite z-score [19] | composite z-score [20]
1 | COC(=O)[C@@]1(Cc2ccc(F)cc2)[C@H]2c3cc(C(=O)N(C)C)n(CCn4cc([N+](=O)[O-])nc4C)c3C[C@H]2CN1C(=O)c1ccccc1 | 0.445 | 0.539 | 0.648 | 1.11 (inactive) | -0.279 | 0.0339 | -0.0789 | -0.445 | -0.145 | 0.894 | 0.81 | -0.112 | -0.831 | 0.892 | 0.378 | -0.003 | 0.631 | 1.08 | 1.49 | 0.0533
2 | O=C1C2C=CC(C(O)C(c3ccccc3)c3ccccc3)N(Nc3ccccc3)C2C(=O)N1c1ccccc1 (stereo not given) | 1.46 | 0.467 | 0.741 | -0.384 (inactive) | 0.68 | 1.32 | 0.385 | 1.44 | -0.42 | 0.221 | 1.44 | -0.267 | 0.438 | 0.809 | 0.173 | -0.0051 | 0.0068 | 0.162 | 0.429 | 1.1
3 | COCCOC(=O)N1C(=O)[C@@]2(c3ccccc31)[C@H](C(=O)N1CCCCCCC1)[C@H]1C(=O)O[C@H](c3ccccc3)[C@H](c3ccccc3)N1[C@@H]2c1ccc(O)cc1 | 1.86 | 2.77 | 1.76 | -0.216 (inactive) | 1.38 | 1.35 | 1.32 | 1.68 | 1.93 | 1.92 | 1.4 | -1.06 | 1.17 | 2.73 | 1.56 | 1.39 | 1.04 | 2.12 | 5.09 | 3.37
4 | COCCOC(=O)N1C(=O)[C@@]2(c3cc(C#CC4=CCCCC4)ccc31)[C@H](C(=O)N1CCc3cc(OC)c(OC)cc3C1)[C@H]1C(=O)O[C@H](c3ccccc3)[C@H](c3ccccc3)N1[C@@H]2c1ccc(O)cc1 | 1.04 | 0.26 | -0.0061 | -0.258 (inactive) | 0.438 | 1.12 | 1.32 | 0.583 | 0.391 | 0.732 | 1.42 | -0.934 | 0.761 | 1.74 | 0.673 | 0.18 | 0.482 | 0.707 | 1.34 | 0.967
5 | O=C1O[C@H](c2ccccc2)[C@H](c2ccccc2)N2[C@H]1[C@@H](C(=O)NC[C@H](O)c1ccccc1)[C@]1(C(=O)Nc3ccc(C#CCCO)cc31)[C@H]2c1ccccc1OCCO | 1.51 | -0.232 | 0.558 | 0.0927 (inactive) | 0.458 | -0.495 | -0.297 | 0.577 | -0.515 | 0.205 | 1.4 | -1.47 | -0.66 | 0.548 | -0.0628 | -0.147 | 0.149 | -0.0503 | 1.35 | 2.1
6 | C=C(CC1([C@@H](NP(=O)(c2ccccc2)c2ccccc2)[C@H]2C[C@@H]2CCN(C(=O)OCC)S(=O)(=O)c2ccc(C)cc2)CC1)c1ccccc1 | 0.827 | 1.31 | 1.23 | -2.39 (inactive) | 0.429 | 0.288 | 0.0577 | 0.748 | -0.636 | 1.17 | 1.39 | -2.09 | -0.763 | 1.88 | 1.07 | 0.0267 | 0.935 | 1.06 | 0.379 | 0.749
7 | CCOC(=O)C1=C(C(=O)OCC)N(S(=O)(=O)CC[Si](C)(C)C)[C@H](c2ccccc2)CC1 | 0.461 | 0.879 | 0.845 | 0.37 (inactive) | 0.8 | 1 | 0.313 | 0.971 | -0.111 | 0.955 | 1.3 | -2.8 | -0.171 | 0.435 | 0.161 | 0.0307 | -0.164 | 0.118 | 0.356 | 1.23
8 | C=CCC(OC(C)=O)[C@@H]1[C@@H](N(Cc2ccc(-c3ccccc3)cc2)C(=O)c2ccc(-c3ccccc3)cc2)c2cc(OCCCO)ccc2N1C(=O)c1ccc2ccccc2n1 (stereo not given in full) | 0.212 | 0.103 | 0.168 | -1.27 (inactive) | 0.46 | 0.213 | -0.486 | 0.204 | -0.328 | 1.38 | 0.0942 | -0.0356 | 0.108 | 0.19 | 0.531 | -0.184 | -0.214 | -0.335 | 0.276 | -0.282
9 | O=C1OCCC=C[C@H]2OC34C=CCN(CCN5CCOCC5)C(=O)[C@H]3N(CCCO)C(=O)[C@@H]4C12 (stereo not given in full) | 1.41 | -0.242 | 0.119 | -1.12 (inactive) | -0.272 | -0.869 | -0.938 | -0.549 | -0.0385 | 0.564 | -0.211 | -1.03 | -0.861 | -0.572 | -1.17 | -0.228 | -0.144 | -0.318 | -0.79 | -0.386
10 | CO[C@H]1O[C@H](CO)[C@@H](OC(=O)Nc2ccc3c(c2)OCO3)[C@@H]2OC(=O)[C@@H](Cc3ccccc3)C/C=C/C[C@H](Cc3ccccc3)C(=O)O[C@@H]12 | 0.915 | 0.0902 | 0.259 | 0.216 (inactive) | 1.39 | 0.708 | 0.342 | 0.817 | 0.401 | 0.996 | 1.37 | -2.54 | 0.0694 | 0.929 | -0.728 | 0.0533 | 0.149 | 1.09 | 0.0909 | 0.732
